In the library only some 2.8% were active in any assay of this set; here they are far more common.
GLS inhibitor = glutaminase GLS (human) inhibition. GLS enzymatic activity, qHTS titration. Potency, µM (titrated, usually from 45.5 µM), most hits filed as inhibitors. actives 0.21% (n = 410,000)
Target sequence (O94925 whole entry, looked up): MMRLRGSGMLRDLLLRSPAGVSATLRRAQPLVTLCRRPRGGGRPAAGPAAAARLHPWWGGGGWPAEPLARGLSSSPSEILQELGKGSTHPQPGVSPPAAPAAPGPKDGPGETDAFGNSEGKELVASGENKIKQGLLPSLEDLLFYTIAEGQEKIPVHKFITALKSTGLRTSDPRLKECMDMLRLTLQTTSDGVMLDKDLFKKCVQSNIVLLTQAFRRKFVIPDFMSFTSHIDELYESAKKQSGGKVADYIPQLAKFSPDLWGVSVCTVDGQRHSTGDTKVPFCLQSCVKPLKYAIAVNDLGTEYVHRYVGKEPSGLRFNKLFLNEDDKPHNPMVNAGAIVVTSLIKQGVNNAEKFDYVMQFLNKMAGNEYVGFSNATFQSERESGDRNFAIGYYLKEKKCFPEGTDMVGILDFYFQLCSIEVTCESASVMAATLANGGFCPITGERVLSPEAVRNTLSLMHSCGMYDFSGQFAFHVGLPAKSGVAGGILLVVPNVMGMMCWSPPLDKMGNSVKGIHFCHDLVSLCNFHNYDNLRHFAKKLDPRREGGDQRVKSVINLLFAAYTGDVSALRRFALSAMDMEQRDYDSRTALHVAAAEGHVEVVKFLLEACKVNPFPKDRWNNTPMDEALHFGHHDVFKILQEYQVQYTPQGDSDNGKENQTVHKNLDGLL
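Human kidney-isoform GLS in 45 mM KH2PO4 pH 8.2, 0.02% Tween-20, with compound, started with 1mM L-Glutamine (added stock). Glutamate oxidase/HRP/Amplex red coupled fluorescence read at start and after 30 min at RT.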
GLP-1R agonist = activates the human GLP-1 receptor; Potency, µM (doses to about 45.6 µM), actives largely listed as activators; P43220; AID 624172; HEK293 GLP-1R CRE-luciferase, luminescence, 4-6 h; cells express a hypersensitive GLP-1R form; actives 0.007% (n = 380,000)
GLP1R inv ag = acts as inverse agonist at human GLP-1 receptor | P43220 | HEK293 GLP-1R CRE-luciferase, luminescence, 24 h; GLP-1R form is constitutively active | Potency, µM (titrated, usually from 38.3 µM), usual class: inhibitors | actives 1.6% (n = 410,000) | AID 624417; note: nearly all actives have a fitted effect of over 55% in size
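Using stably transfected HEK293 (constitutively active GLP-1R, cAMP-luciferase reporter), compounds were incubated 24 hr and luciferase measured by luminescence.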
GLP1R cytotox = cytotoxic in the GLP-1 receptor inverse agonist counter-screen; HEK293 cAMP-luciferase reporter cells, luminescence, 24 h; Potency, µM (titrated, usually from 38.3 µM), hits mostly inhibitors; actives 0.13% (n = 410,000);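 note: loss of luciferase light is scored as toxicity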
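MLSMR compounds, 24 hr on cells at 37 deg C/5% CO2; luminescence after luciferase reagent (12 min RT). Inhibition counted as the undesired cytotoxic outcome.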
KCNH2 WT inh = blocks the wildtype human KCNH2 potassium channel; Q12809; U2OS, BacMam KCNH2, thallium flux FluxOr; hits give low values; activity change, % at 1.84 µM; actives 0.37% (n = 340,000);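 active = maximum activity change below -70%; inconclusive = maximum activity change between -70% and -50%; inactive = maximum activity change above -50%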
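U2OS cells transduced with wild-type KCNH2 virus are loaded with FluxOr dye for 45 min, and thallium flux is measured in kinetic reads before and after stimulation buffer. Rate constants are normalized to DMSO controls.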
KCNH2 3.1 inh = KCNH2 3.1 (human) potassium channel inhibition | actives 0.95% (n = 340,000) | activity change, % (tested at about 1.8 µM) | U2OS KCNH2 3.1, thallium flux FluxOr; hits give low values;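 active = maximum activity change below -70%; inconclusive = maximum activity change from -70% to -50%; inactive = maximum activity change above -50%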;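 note: thallium influx rate constant from kinetic fluorescence after stimulation buffer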
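Channel expression came from 3.1 mutant virus (1.77 x 10^8 /mL) applied to suspended U2OS cells for 4 h. Flux was tracked with FluxOr dye plus Red40 quencher, and kinetic rate constants normalized to controls.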
Large screens that a line does not name were inactive. Unless noted, calls come from the whole dose curve; as a rule, active = well fitted curve in the direction sought with a large enough effect; inconclusive = small, poorly fitted or top-dose-only effect, or another doubt; inactive = no such curve, though single readings can be large; an effect the other way counts as inactive or inconclusive.

COc1ccc(S(=O)(=O)N2CCCCCC2)cc1C(=O)N(C)CC(=O)Nc1ccc(Cl)c(Cl)c1	GLP1R inv ag 10µM
Cc1cccc(C)c1N1C(=O)[C@@H]2C(c3ccccc3Cl)=NO[C@@H]2C1=O	none
CCOC(=O)c1ccc(N2N=C(C)/C(=C/C=C/c3ccco3)C2=O)cc1	none
CCOc1ccc(CCNC(=O)C(C)N2C(=O)CC(C)(C)Sc3ccccc32)cc1 (centres undefined)	GLP1R inv ag inconclusive (no result: KCNH2 WT inh)
Cc1cccc(Cn2cc(C(=O)Nc3cc(F)ccc3F)ccc2=O)c1	none (no result: KCNH2 WT inh, KCNH2 3.1 inh)
CCOc1ccc(OCC(=O)Nc2ccccc2N2CCCC2)cc1	GLP1R inv ag 10µM
Cc1cc(NC(=O)CCCn2c(C)c3cnn(-c4ccccc4)c(=O)c3c2C)ccc1Br	GLP1R inv ag inconclusive (no result: GLP-1R agonist, KCNH2 WT inh, KCNH2 3.1 inh)
CCOC(=O)c1ccc(NC(=O)CN(c2ccc(C)cc2)S(=O)(=O)c2c(C)noc2C)cc1	GLP1R inv ag inconclusive (no result: KCNH2 WT inh, KCNH2 3.1 inh)
CC1=NN(C(=O)c2ccccc2C)C(O)(c2ccc(Cl)cc2)C1 (centres undefined)	none
Cc1cc(=O)n2c(C(=O)Nc3ccc(C)c(Cl)c3)c(C(=O)Nc3ccccc3)sc2n1	none (no result: GLP-1R agonist, KCNH2 WT inh, KCNH2 3.1 inh)
Cc1ccccc1C1CC(=O)Oc2cc(O)ccc21 (centres undefined)	none
CCCn1c(SCC(=O)Nc2ccccc2-c2ccccc2)nnc1-c1ccoc1C	GLP1R inv ag 11.2µM
CN(C)N(Cc1ccccc1)C(=O)C(O)(c1ccccc1)c1ccccc1	GLP1R inv ag 12.6µM
COc1ccc(/C=C2/SC(=S)N(CCCC(=O)Nc3ccc(O)cc3)C2=O)cc1	GLP1R inv ag 5.6µM, GLP1R cytotox inconclusive
CCOC(=O)c1c2c(n(-c3ccc(OC)cc3)c1C)C(=O)C(=O)c1ccccc1-2	GLP1R inv ag inconclusive, GLP1R cytotox 3.2µM
Cc1cccc(NC(=O)c2cn(-c3ccccc3)nc2-c2ccccc2)c1C	GLP1R inv ag 4.5µM (no result: GLP-1R agonist, KCNH2 WT inh, KCNH2 3.1 inh)
CCC(C)Sc1ccc(-c2nc3cnccn3c2NC2CCCCC2)cc1 (centres undefined)	GLP1R inv ag inconclusive (no result: KCNH2 WT inh, KCNH2 3.1 inh)
O=C(COc1ccccc1)Nc1cc(C(F)(F)F)ccc1N1CCCC1	GLP1R inv ag 12.6µM
CC[C@@H]1C(c2ccc(F)cc2)=NN(c2ccc(Br)cc2)[C@H]1C(=O)N1CCOC1=O	GLP1R inv ag 10µM
CCOC(=O)c1cccc(NC(=O)CC2C(=O)N(c3ccc(Cl)cc3)C(=O)N2C2CCCC2)c1 (centres undefined)	GLP1R inv ag 13µM (no result: GLP-1R agonist, KCNH2 WT inh, KCNH2 3.1 inh)
Cc1[nH]c2ccc(C(=O)NCCc3ccccc3Cl)cc2c1C	GLP1R inv ag inconclusive (no result: GLP-1R agonist, KCNH2 WT inh, KCNH2 3.1 inh)
O=C(NC1CCN(Cc2ccc3ccccc3c2)CC1)c1ccccc1	KCNH2 3.1 inh -79
CN(C)c1ccc(CNS(=O)(=O)c2ccc(-c3cc(C(F)(F)F)on3)s2)cc1	none (no result: GLP-1R agonist, KCNH2 WT inh, KCNH2 3.1 inh)
CCOC(=O)c1c(C)[nH]c(C(=O)OCC(=O)Nc2ccc(Cl)cn2)c1C	none
COc1cccc(N2CCN(C(=O)c3ccc(NC(=O)c4nsc5ccccc45)cc3)CC2)c1	GLP1R inv ag 8.9µM (no result: GLP-1R agonist, KCNH2 WT inh, KCNH2 3.1 inh)
O=C(Nc1cccc(Cl)c1)C1CCN(c2nc3ccccc3nc2C(F)(F)F)CC1	none (no result: GLP-1R agonist, KCNH2 WT inh, KCNH2 3.1 inh)
COc1ccc(OC)c(NC(=O)Cn2ccc3ccccc3c2=O)c1	none (no result: KCNH2 WT inh, KCNH2 3.1 inh)
C/C(=N\Nc1ccc(C(=O)O)cc1)c1ccc2c(c1)Nc1ccccc1S2	GLS inhibitor 18µM, GLP1R inv ag inconclusive
Cc1cc2c(cc1C)CSC(c1c(O)ccc3ccccc13)SC2	GLP1R inv ag 13µM, GLP1R cytotox inconclusive
COc1ccc(CN2CCC[C@]3(N[C@H](c4ccc(C(F)(F)F)cc4)[C@@H]4C(=O)N(Cc5ccccc5)C(=O)[C@@H]43)C2=O)cc1	GLP1R inv ag 8.91µM
CCOC(=O)Cn1c(=O)n(-c2ccccc2OC)c2nc(-c3ccccc3C)nc(C(N)=O)c21	GLP1R inv ag inconclusive (no result: KCNH2 WT inh, KCNH2 3.1 inh)
COc1ccc(CNCCCn2cnc(C(=O)Nc3ccc(C)c(C)c3)n2)cc1	KCNH2 3.1 inh -86.5
CCc1ccc(NC(=O)C(Cc2ccccc2)NS(=O)(=O)c2ccc3c(c2)c(=O)n(C)c(=O)n3C)cc1 (centres undefined)	none (no result: KCNH2 WT inh, KCNH2 3.1 inh)
N#Cc1ccc(CSc2nnc(-c3ccccn3)n2-c2ccccc2)cc1	none
Cc1cc(NC(=S)N(Cc2ccc(Cl)cc2)Cc2ccc(C(=O)O)cc2)ccc1Cl	GLP1R inv ag 8.9µM
COc1ccc2sc(N(CCCN(C)C)C(=O)c3ccc(C(=O)c4ccccc4)cc3)nc2c1	GLP1R inv ag 7.08µM, GLP1R cytotox inconclusive
Cc1cccc(OCCCC(=O)O)c1C	none
CCCn1c2ccccc2c2cnn(CC(=O)NCCc3ccc(C)cc3)c(=O)c21	none (no result: GLP-1R agonist, KCNH2 WT inh, KCNH2 3.1 inh)
COC(c1ccccc1)c1nnc(CCC(=O)N(C)CCCC2CCCC2)o1 (centres undefined)	GLP1R inv ag 10µM
Cc1cc(O)c(CN2CCN(c3ccccc3)CC2)c2oc(=O)cc(C)c12	none (no result: GLP-1R agonist, KCNH2 WT inh, KCNH2 3.1 inh)
NNC(=O)c1cc2c(ccc3ccccc32)o1	GLS inhibitor 22µM
O=c1c2c([N+](=O)[O-])cc([N+](=O)[O-])cc2sn1Cc1ccccc1	GLS inhibitor 1.8µM
O=Cc1ccc(N2N=C(c3ccccc3)CC2c2ccccc2)cc1 (centres undefined)	GLP1R inv ag inconclusive
O=C1/C(=C/c2cccnc2)CC/C1=C\c1cccnc1	none
O=C(COc1ccccc1Cl)Nc1ccc(N2CCCC2)cc1	none
CCN1CCN(C(c2cccc(OC)c2)c2c(O)cc(C)n(Cc3ccco3)c2=O)CC1 (centres undefined)	none (no result: GLP-1R agonist, KCNH2 WT inh, KCNH2 3.1 inh)

Screening data as filed in PubChem BioAssay.
